Here are results for 4 compounds from PubChem BioAssay (EPA / NIEHS).

The target in test [1] is Bile acid receptor (Homo sapiens) (UniProt Q96RI1). Nature of the test: ATG_FXR_TRANS: Attagene TRANS-FACTORIAL HepG2 Assay for Farnesoid X Receptor (FXR) (AID 2282979; active = hit-call score of the fitted dose curve at least 0.9, where 1 is the maximum;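 also: hits raise reporter mRNA above DMSO so AC50 marks FXR activation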). The conditions noted are these: HepG2 Attagene TRANS FXR-GAL4 reporter transcription. In outline:
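HepG2 cells transiently transfected with reporter constructs in which a chimeric FXR-GAL4 protein drives a GAL4-UAS reporter; 24 h compound exposure. Reporter mRNA measured by RT-PCR, FAM labelling, HpaI digestion and capillary electrophoresis; gain-of-signal versus DMSO.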

Test [2] concerns the target Oxysterols receptor LXR-beta (Homo sapiens) (UniProt P55055). Nature of the test: ATG_LXRb_TRANS: Attagene TRANS-FACTORIAL HepG2 Assay for human Liver X Receptor beta (LXRb) (AID 2282981; active = hit-call score of the fitted dose curve at least 0.9, where 1 is the maximum). The conditions noted are these: HepG2 Attagene TRANS GAL4-LXRb reporter, mRNA. In outline: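 Liver-derived HepG2 cells transfected with Gal4-responsive reporters were dosed for 24 h. Activation was scored as rise in reporter mRNA, by RT-PCR and capillary electrophoresis, above DMSO baseline.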

Test [3] has as its target Hepatocyte nuclear factor 4-alpha (Homo sapiens) (UniProt P41235). Nature of the test: ATG_HNF4a_TRANS: Attagene TRANS-FACTORIAL HepG2 Assay for human Hepatocyte Nuclear Factor 4 alpha (HNF4a) (AID 2282982; active = hit-call score of the fitted dose curve at least 0.9, where 1 is the maximum). The conditions noted are these: HepG2 HNF4a transactivation reporter, mRNA readout. In outline:
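Using HepG2 liver cells transfected with GAL4-UAS reporter units, chemical-induced mRNA increases were assessed after 24 hours. Fluorescent RT-PCR fragments were separated by capillary electrophoresis and compared with DMSO negative controls.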

Test [4] is described as follows: ATG_M_06_TRANS: Attagene TRANS-FACTORIAL HepG2 Assay for M06 Transcription Factor (Internal Marker) (AID 2282983; active = hit-call score of the fitted dose curve at least 0.9, where 1 is the maximum;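 also: reporter transcript level by RT-PCR then capillary electrophoresis fluorescence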). The conditions noted are these: HepG2 Attagene TRANS M06 internal marker reporter. Put shortly: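 In this multiplexed HepG2 system, compounds are incubated 24 h with cells carrying GAL4-UAS reporter units. Reporter RNA is amplified and resolved by capillary electrophoresis, and induction is scored against DMSO.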

The nature of test [5]: ATG_M_32_TRANS: Attagene TRANS-FACTORIAL HepG2 Assay for M32 Transcription Factor (Internal Marker) (AID 2282984; active = hit-call score of the fitted dose curve at least 0.9, where 1 is the maximum;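 also: transcript level of a background control reporter unit measured by RT-PCR and capillary electrophoresis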). Particulars: HepG2 Attagene TRANS M32 internal marker reporter. In outline:
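Fluorescence-detected mRNA induction, HepG2 liver cells, 24 h after dosing. Multiple GAL4-UAS reporter units introduced by transient transfection; background-control endpoint analysed for gain of signal against DMSO.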

Test [6] concerns the target Transcriptional activator Myb (Homo sapiens) (UniProt P10242). Nature of the test: ATG_Myb_CIS: Attagene CIS-FACTORIAL HepG2 Assay for human Myeloblastosis (Myb) Proto-Oncogene Transcription Factor (AID 2282986). Particulars: HepG2 Attagene CIS-FACTORIAL Myb reporter transcription; actives raise or lower the signal. In outline: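 Fluorescence signals from capillary electrophoresis of RT-PCR-amplified reporter cDNA give the read-out. Cells: HepG2 transfected with multiple cis-regulated reporter units. Exposure lasts 24 hours; DMSO defines baseline for gain or loss of signal.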

Test [7] addresses Nuclear respiratory factor 1 (Homo sapiens) (UniProt Q16656). Nature of the test: ATG_NRF1_CIS: Attagene CIS-FACTORIAL HepG2 Assay for human Nuclear Respiratory Factor 1 (NRF1) Orphan Gene (AID 2282987). The conditions noted are these: HepG2 NRF1 cis-element reporter, Attagene multiplex; actives raise or lower the signal. In outline: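 Transcriptional reporter readout, one component of a 52-endpoint multiplexed HepG2 panel. Exposure 24 h; mRNA detected via RT-PCR and fluorescent capillary electrophoresis; fitting in both directions against DMSO.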

Test [8] has as its target Myc proto-oncogene protein (Homo sapiens) (UniProt P01106). Nature of the test: ATG_Myc_CIS: Attagene CIS-FACTORIAL HepG2 Assay for human Myelocytomatosis (Myc) Proto-Oncogene Transcription Factor (AID 2282990). The conditions noted are these: HepG2, Attagene cis-reporter transcription factor activity; actives raise or lower the signal. In outline:
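DMSO-normalised, bidirectionally fitted reporter mRNA signal. HepG2 cells transfected with cis reporter constructs, treated 24 h; transcripts detected by RT-PCR, 6-FAM primer extension and CE.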

Test [9] can be described thus: ATG_NF_kB_CIS: Attagene CIS-FACTORIAL HepG2 Assay for human Nuclear Factor Kappa B (NF-kB) (AID 2282991). The conditions noted are these: HepG2 Attagene cis-factorial NF-kB reporter mRNA; actives raise or lower the signal. In outline:
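HepG2, transient multi-reporter transfection, cis promoter elements (endogenous TFs). 24 h exposure. Total RNA → RT → PCR → 6-FAM label → HpaI → CE. Gain/loss vs DMSO.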

The nature of test [10]: ATG_NRF2_ARE_CIS: Attagene CIS-FACTORIAL HepG2 Assay for human Nuclear Factor Erythroid 2 Related Factor 2 (NFR2) response to Antioxidant Response Elements (ARE) (AID 2282992).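 As to AC50: reporter mRNA level measured by RT-PCR and capillary electrophoresis fluorescence.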 The conditions noted are these: HepG2 Attagene ARE/NRF2 reporter, transcription factor activity; actives raise or lower the signal. Put shortly:
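Fluorescence intensity of reporter-specific cDNA fragments, separated by capillary electrophoresis, reflects mRNA induction in transfected HepG2 cells at 24 h. Activity is fitted bidirectionally, DMSO serving as baseline.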

Test [11] is described as follows: ATG_Oct_MLP_CIS: Attagene CIS-FACTORIAL HepG2 Assay for human Octamer-Binding Transcription Factor (Oct) (AID 2282993). The conditions noted are these: HepG2 Attagene cis-factorial Oct reporter, mRNA; actives raise or lower the signal. In outline:
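Using HepG2 cells bearing transfected cis-reporter constructs, mRNA induction was read after 24 h by fluorescent RT-PCR and capillary electrophoresis, with DMSO defining baseline for gain- or loss-of-signal fits.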

For test [12], the target named is Cellular tumor antigen p53 (Homo sapiens) (UniProt P04637). Nature of the test: ATG_p53_CIS: Attagene CIS-FACTORIAL HepG2 Assay for human p53 Transcription Factor (AID 2282994). The conditions noted are these: HepG2 p53 cis-element reporter, Attagene mRNA; actives raise or lower the signal. In outline:
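Transiently transfected HepG2 (multiple cis reporter transcription units); exposure 24 h; reporter RNA via RT-PCR, 6-FAM extension, 2 h HpaI digest at 37 C, CE detection; DMSO baseline.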

Test [13] addresses human Peroxisome Proliferator-activated Receptor alpha (PPARa), PPARA (gene 5465) (UniProt Q07869). Nature of the test: ATG_PPARa_TRANS: Attagene TRANS-FACTORIAL HepG2 Assay for human Peroxisome Proliferator-activated Receptor alpha (PPARa) (AID 2283001; active = hit-call score of the fitted dose curve at least 0.9, where 1 is the maximum;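 as to AC50: potency for gain of reporter signal over DMSO so agonist or activator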). In outline:
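Exposure: 24 h, transiently transfected HepG2 cells. Endpoint: GAL4-UAS reporter mRNA, RT-PCR with capillary electrophoresis fluorescence. Baseline: DMSO; increases fitted.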

Test [14] can be described thus: ATG_NFI_CIS: Attagene CIS-FACTORIAL HepG2 Assay for human Nuclear Factor I (NFI) (AID 2282989). The conditions noted are these: HepG2 cis-regulatory reporter, NFI response element transcription; actives raise or lower the signal. Put shortly:
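Transfected HepG2 liver cells, exposed 24 h, supplied total RNA for oligo(dT) reverse transcription and reporter-specific PCR. Labelled, HpaI-cut fragments were sized by capillary electrophoresis; DMSO set the baseline for bidirectional fitting.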

Test [15] in a line: BSK_3C_TissueFactor: BioMAP Diversity Plus: 3C Assay for Tissue Factor Biomarker Activity (AID 2282997). Particulars: BioMAP 3C HUVEC, tissue factor biomarker readout; actives raise or lower the signal. Put shortly:
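Readout: Tissue Factor ELISA. Cells: human primary umbilical vein endothelium. Time: 24 h after dosing. Analysis: bidirectional fit, DMSO baseline.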

Test [16] is described as follows: BSK_3C_uPAR: BioMAP Diversity Plus: 3C Assay for Urokinase-type plasminogen activator receptor (uPAR) Biomarker Activity (AID 2282998). Particulars: BioMAP 3C HUVEC, uPAR biomarker ELISA; actives raise or lower the signal. Put shortly:
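In this endothelial cell-based assay, human umbilical vein primary cells were treated with chemicals and harvested at 24 h. uPAR was quantified using ELISA, with gains or losses fitted relative to DMSO controls.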

A short description of test [17]: BSK_3C_VCAM1: BioMAP Diversity Plus: 3C Assay for Vascular cell adhesion molecule 1 (VCAM1) Biomarker Activity (AID 2282999). Particulars: BioMAP 3C HUVEC, VCAM1 ELISA, cytokine-stimulated; actives raise or lower the signal. In outline:
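Vascular primary endothelium (human umbilical vein) was exposed to chemicals and assayed 24 h later. VCAM-1 levels came from ELISA, with DMSO serving as baseline for bidirectional fitting.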

Test [18] is described as follows: BSK_4H_Eotaxin3: BioMAP Diversity Plus: 4H Assay for Eotaxin 3 Biomarker Activity (AID 2283000).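 As to outcome: CCL26 protein level quantified by ELISA in parallel with SRB cytotoxicity check.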 Particulars: primary human endothelial cells (HUVEC); actives raise or lower the signal. Put shortly:
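HUVEC, 24 h post-dose, ELISA for Eotaxin-3/CCL26. Gain or loss of signal fitted bidirectionally vs DMSO baseline.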

The target of test [19] is Glucocorticoid receptor (Homo sapiens) (UniProt P04150). Nature of the test: ATG_GR_TRANS: Attagene TRANS-FACTORIAL HepG2 Assay for human Glucocorticoid Receptor (GR) (AID 2282978; active = hit-call score of the fitted dose curve at least 0.9, where 1 is the maximum;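 also: activators score as hits since higher reporter transcript over DMSO is fitted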). Particulars: HepG2 Attagene TRANS GR reporter, mRNA transcription. In outline: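 Measurement of GAL4-UAS-driven reporter mRNA in human HepG2 liver cells 24 h post-dosing, using RT-PCR with fluorescent labelling and capillary electrophoresis; the transfected constructs report exogenous NR-GAL4 chimera activity, fitted upward against DMSO.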

The target in test [20] is Nuclear receptor subfamily 4 group A member 2 (Homo sapiens) (UniProt P43354). Nature of the test: ATG_NURR1_TRANS: Attagene TRANS-FACTORIAL HepG2 Assay for human Nuclear Receptor Related Protein 1 (NURR1) (AID 2282985; active = hit-call score of the fitted dose curve at least 0.9, where 1 is the maximum). Particulars: HepG2 Attagene TRANS reporter, mRNA readout. Put shortly:
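Chimeric NR-Gal4 proteins were expressed in human HepG2 cells bearing GAL4-UAS reporter units, and induced reporter mRNA was quantified 24 h post-dosing by RT-PCR and capillary electrophoresis.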

The structures appear in SMILES notation. Several values for one entry are separate records, joined by “and”; a condition that tells them apart may be missing. Equal values may be shown once. Records with an inconclusive call do not appear. Where a structure was tested more than once in an assay, its records may differ in their call. Activity calls are given as the source filed them. The calls were made as follows, unless noted: active = hit-call score of the fitted dose curve at least 0.9, where 1 is the maximum; inactive = score below 0.9.

Nuclear receptor subfamily 4 group A member 2 (Homo sapiens), sequence (P43354 whole entry, looked up, the tested form may be a part): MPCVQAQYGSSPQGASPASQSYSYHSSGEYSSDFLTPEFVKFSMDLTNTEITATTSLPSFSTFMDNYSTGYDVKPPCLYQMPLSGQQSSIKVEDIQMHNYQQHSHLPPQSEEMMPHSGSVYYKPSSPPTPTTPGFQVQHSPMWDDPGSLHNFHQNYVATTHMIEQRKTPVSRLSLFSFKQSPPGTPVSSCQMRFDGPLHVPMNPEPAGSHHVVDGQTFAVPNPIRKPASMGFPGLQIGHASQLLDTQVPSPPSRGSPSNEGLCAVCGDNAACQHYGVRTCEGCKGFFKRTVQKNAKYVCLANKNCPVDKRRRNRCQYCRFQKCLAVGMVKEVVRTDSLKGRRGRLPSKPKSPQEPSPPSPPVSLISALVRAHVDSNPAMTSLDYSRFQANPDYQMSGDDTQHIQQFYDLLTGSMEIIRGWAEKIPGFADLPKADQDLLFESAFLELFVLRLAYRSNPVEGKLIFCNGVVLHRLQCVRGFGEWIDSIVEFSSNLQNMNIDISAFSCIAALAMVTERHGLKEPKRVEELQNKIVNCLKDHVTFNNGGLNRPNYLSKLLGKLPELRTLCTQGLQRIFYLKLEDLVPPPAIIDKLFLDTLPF
Nuclear respiratory factor 1 (Homo sapiens), sequence (Q16656 whole entry, looked up): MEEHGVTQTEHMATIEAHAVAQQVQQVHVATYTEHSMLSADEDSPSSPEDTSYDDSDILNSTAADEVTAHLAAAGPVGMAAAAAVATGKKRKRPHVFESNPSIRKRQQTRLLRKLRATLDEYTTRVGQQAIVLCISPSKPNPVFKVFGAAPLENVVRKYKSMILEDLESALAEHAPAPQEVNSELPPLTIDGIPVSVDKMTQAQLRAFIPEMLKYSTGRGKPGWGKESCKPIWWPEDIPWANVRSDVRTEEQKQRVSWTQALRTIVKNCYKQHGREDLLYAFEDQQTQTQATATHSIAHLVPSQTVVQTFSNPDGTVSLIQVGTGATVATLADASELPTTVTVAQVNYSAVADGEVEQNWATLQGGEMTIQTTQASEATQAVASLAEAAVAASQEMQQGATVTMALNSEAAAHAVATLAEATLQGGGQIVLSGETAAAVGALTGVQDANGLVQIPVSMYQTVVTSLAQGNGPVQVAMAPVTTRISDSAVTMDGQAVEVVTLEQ
Cellular tumor antigen p53 (Homo sapiens), sequence (P04637 whole entry, looked up): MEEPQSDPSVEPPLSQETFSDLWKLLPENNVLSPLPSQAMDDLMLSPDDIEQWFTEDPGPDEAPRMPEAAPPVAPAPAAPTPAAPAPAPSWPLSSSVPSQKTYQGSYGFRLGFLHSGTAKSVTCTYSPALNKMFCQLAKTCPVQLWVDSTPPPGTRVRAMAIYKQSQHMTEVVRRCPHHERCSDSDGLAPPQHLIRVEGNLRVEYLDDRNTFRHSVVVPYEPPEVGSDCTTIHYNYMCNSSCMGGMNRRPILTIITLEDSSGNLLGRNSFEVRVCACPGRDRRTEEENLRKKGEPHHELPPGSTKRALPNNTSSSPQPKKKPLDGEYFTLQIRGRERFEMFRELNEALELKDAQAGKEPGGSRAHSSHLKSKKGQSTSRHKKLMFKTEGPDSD
Oxysterols receptor LXR-beta (Homo sapiens), sequence (P55055 whole entry, looked up, the tested form may be a part): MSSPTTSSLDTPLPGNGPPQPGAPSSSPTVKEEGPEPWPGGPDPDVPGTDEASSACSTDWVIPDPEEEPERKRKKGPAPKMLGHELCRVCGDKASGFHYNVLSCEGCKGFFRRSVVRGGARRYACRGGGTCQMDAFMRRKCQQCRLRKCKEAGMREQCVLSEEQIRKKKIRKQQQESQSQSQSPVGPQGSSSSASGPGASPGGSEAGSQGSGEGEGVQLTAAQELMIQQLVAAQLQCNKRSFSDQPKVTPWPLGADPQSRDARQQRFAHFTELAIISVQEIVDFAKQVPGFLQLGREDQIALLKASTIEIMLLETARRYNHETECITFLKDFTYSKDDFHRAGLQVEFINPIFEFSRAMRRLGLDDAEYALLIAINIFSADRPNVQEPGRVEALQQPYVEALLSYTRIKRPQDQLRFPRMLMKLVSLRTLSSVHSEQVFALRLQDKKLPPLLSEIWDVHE
Hepatocyte nuclear factor 4-alpha (Homo sapiens), sequence (P41235 whole entry, looked up, the tested form may be a part): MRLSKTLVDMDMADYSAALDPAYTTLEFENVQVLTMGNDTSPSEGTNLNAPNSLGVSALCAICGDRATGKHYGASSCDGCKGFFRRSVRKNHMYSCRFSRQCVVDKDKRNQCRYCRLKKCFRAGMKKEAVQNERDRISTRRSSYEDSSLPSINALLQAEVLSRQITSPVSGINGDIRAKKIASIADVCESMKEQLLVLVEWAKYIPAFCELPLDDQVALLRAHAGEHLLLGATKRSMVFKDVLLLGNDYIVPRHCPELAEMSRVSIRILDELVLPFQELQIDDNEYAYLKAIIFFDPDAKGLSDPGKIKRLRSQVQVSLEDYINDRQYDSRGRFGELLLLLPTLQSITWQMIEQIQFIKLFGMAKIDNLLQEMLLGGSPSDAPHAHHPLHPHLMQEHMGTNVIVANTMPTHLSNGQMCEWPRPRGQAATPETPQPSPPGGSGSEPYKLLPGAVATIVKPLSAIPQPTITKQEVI
Bile acid receptor (Homo sapiens), sequence (Q96RI1 whole entry, looked up, the tested form may be a part): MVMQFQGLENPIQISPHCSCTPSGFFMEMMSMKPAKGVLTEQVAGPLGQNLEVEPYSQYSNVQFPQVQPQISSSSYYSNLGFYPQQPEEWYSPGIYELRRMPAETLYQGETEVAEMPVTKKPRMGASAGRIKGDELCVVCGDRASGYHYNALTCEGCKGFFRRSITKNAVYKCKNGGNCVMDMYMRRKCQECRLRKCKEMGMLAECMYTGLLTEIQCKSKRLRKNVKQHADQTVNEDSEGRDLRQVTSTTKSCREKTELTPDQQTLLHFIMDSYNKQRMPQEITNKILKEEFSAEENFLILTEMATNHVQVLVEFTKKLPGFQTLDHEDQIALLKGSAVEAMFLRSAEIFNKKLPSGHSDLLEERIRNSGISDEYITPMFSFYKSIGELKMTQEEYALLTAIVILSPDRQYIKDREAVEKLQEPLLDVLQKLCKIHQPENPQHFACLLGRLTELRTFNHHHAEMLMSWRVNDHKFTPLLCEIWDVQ
Transcriptional activator Myb (Homo sapiens), sequence (P10242 whole entry, looked up): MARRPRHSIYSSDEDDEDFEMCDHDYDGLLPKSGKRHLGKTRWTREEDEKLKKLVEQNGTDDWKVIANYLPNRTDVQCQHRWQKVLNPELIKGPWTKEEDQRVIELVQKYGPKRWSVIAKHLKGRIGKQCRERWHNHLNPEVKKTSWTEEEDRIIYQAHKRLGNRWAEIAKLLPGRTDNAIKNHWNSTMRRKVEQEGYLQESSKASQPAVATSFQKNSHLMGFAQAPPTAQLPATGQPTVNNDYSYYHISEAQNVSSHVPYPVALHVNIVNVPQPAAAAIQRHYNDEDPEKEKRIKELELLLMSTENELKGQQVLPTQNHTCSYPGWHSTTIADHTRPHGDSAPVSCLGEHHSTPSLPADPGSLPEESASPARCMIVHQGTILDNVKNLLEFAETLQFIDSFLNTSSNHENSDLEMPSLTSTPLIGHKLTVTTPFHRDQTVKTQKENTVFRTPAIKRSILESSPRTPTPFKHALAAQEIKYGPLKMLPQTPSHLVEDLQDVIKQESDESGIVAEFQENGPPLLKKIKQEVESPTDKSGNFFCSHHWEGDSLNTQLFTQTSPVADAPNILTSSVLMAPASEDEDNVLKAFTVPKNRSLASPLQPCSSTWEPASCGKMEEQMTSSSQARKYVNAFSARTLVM
human Peroxisome Proliferator-activated Receptor alpha (PPARa), PPARA (gene 5465), sequence (Q07869 whole entry, looked up, the tested form may be a part): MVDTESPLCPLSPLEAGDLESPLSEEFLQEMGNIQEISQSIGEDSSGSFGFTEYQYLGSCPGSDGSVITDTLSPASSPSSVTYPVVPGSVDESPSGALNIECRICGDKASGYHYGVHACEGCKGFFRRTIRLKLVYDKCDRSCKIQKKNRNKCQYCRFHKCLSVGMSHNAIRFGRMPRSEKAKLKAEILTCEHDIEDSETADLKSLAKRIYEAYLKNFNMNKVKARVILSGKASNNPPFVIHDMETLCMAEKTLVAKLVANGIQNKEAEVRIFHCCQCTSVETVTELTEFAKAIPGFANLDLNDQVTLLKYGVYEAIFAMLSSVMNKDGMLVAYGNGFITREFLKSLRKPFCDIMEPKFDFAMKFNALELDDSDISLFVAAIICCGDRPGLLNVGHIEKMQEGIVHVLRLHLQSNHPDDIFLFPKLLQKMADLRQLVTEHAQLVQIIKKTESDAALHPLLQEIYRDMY
Myc proto-oncogene protein (Homo sapiens), sequence (P01106 whole entry, looked up): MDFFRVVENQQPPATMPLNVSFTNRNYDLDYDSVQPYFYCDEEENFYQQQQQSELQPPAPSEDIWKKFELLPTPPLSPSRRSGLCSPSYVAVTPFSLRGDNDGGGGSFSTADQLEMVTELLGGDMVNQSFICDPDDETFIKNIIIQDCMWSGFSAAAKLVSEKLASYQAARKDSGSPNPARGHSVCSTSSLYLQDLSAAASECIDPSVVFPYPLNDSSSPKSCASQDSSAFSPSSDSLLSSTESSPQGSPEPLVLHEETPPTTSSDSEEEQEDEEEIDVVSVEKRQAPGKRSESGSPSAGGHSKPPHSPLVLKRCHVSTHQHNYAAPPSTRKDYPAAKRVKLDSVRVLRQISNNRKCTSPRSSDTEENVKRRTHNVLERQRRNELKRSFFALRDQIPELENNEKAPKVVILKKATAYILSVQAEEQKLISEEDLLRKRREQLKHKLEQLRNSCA

On to `CC(O)C(=O)O` (stereo not drawn), for which the call in test [1], in test [2], in [3], in test [4], in test [5] and in [6] was inactive. For the same compound, the result in test [7], in test [8], in test [9], in [10], in test [11] and in [12] was inactive. For the same compound, the call in [13] was inactive.

On to `NC(=O)N(O)[C@@H]1C=C[C@H](Oc2cccc(Oc3ccc(F)cc3)c2)C1`, for which the compound was called inactive in test [1], in test [2], in test [3], in test [5], in test [7] and in test [14]. The compound was classed as inactive in test [8], in test [9], in [12], in [15], in test [16] and in test [17]. The outcome in test [18] and in test [13] was inactive. The results for the AC50 in test [10] and in [11] were 20.6 µM (active) and 33 µM (active), respectively.

For `CCCCCCCCCCCCN1CCCC1=O`, the outcome in [19], in test [1], in test [2], in test [5], in test [6] and in test [7] was inactive. The result in [14], in test [8], in [9], in test [10], in test [11] and in test [12] was inactive. Further, the figures for the AC50 in test [15], in [17] and in [18] were 33.6 µM (active), 35.2 µM (active) and 36.9 µM (active), respectively.

Regarding `CCC(=C(c1ccc(O)cc1)c1ccc(OCCN(C)C)cc1)c1ccccc1`, the compound was classed as inactive in test [1], in test [2], in [3], in test [4], in test [5] and in [20]. The call in test [7], in test [8], in test [9], in test [10], in test [11] and in test [13] was inactive. Also, the AC50 was 13.1 µM (active) in test [8]; 5.93 µM (active) and 1.95 µM (active) and 1.77 µM (active) in test [10]; 7.1 µM (active) and 11.1 µM (active) in test [11]; 11 µM (active) in test [15]; 11.9 µM (active) in [17]; 7.42 µM (active) in [18]. For the same compound, the AC50 in [13] was 11.8 µM (active).
